# Source: PubChem BioAssay (NCATS)
# Results filed as inconclusive are left out. The source made the active and inactive calls. The call rests on the fitted dose curve; in most records, active means well fitted curve in the direction sought with a large enough effect; inconclusive means small, poorly fitted or top-dose-only effect, or another doubt; inactive means no such curve, though single readings can be large; an effect the other way counts as inactive or inconclusive.
# Test system: not listed separately
# Experiment: qHTS for Inhibitors of ATXN expression: Validation of Cytotoxic Assay (AID 588349); further: on the % scale 0 is the no-effect control and ±100 the full control effect
# Conditions: cytotoxicity counter-screen for ATXN expression inhibitors, cell viability; series mostly up to 57.1 µM; activity change, negative = cytotoxicity: at the top concentration
# Summary of the method: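 Cytotoxicity counter-screen: HEK293 cells exposed to compound titrations, 72 hr, 37 degrees C. Read-out is intracellular ATP (CellTiter Glo luminescence) as a viability measure.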
row,Structure (SMILES),"activity change, negative = cytotoxicity"
1,CCN(CC)CCNC(=O)c1ccc(NS(C)(=O)=O)cc1,-1.26% (inactive)
2,Cc1nn(-c2ccccc2)c(C)c1/C=N/N1CCN(Cc2ccccc2)CC1,-2.66% (inactive)
3,O=C1NC(=O)/C(=C/c2ccc3c(c2)OC(F)(F)O3)S1,-12.8% (inactive)
4,Nc1ncnc2n[nH]c(Nc3ccc(F)cc3)c12,-27.3% (inactive)
5,O=[N+]([O-])c1ccc(-c2nc(-c3ccc(F)cc3)c(-c3ccncc3)[nH]2)cc1,7.09% (inactive)
6,COC(=O)C1=CO[C@@H](O)[C@@H]2C(CO)=CC[C@H]12,-29.4% (inactive)
7,N[C@@H](Cn1ccc(=O)c(O)c1)C(=O)O,-14% (inactive)
8,O=C1NC(c2cccc([N+](=O)[O-])c2)=CCN1c1ccccc1O,-1.96% (inactive)
9,Brc1ccc([C@H]2CN3CCSC3=N2)cc1,-14.7% (inactive)
10,C[N+](C)(C)CCO,-1.96% (inactive)
11,COc1ccccc1N1CCN(CCN2C(=O)CC3(CCCC3)CC2=O)CC1,-5.8% (inactive)
12,Cn1cnc2c(NCc3ccccc3)nc(NCCO)nc21,-15.1% (inactive)
13,NC(N)=NCCCCN=C(N)N,-13.4% (inactive)

# Test system: not listed separately
# Experiment: qHTS for Inhibitors of ATXN expression: Validation (AID 588378); further: nearly all actives have a fitted effect of over 75% in size; further: potency means the concentration at half of the fitted maximal effect; on activity change, negative = inhibition: on the % scale 0 is the no-effect control and ±100 the full control effect
# Conditions: cell-based ATXN2 expression reporter assay, luminescence; series mostly up to 57.1 µM; activity change, negative = inhibition: at the top concentration
# Summary of the method: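 After a 2 h attachment and 24 h compound incubation, HEK293-ATXN2-FFLuc wells are read for fluorescence at 405 nm excitation/525 nm emission as a viability measure, then for Bright-Glo luminescence reflecting ATXN2 expression.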
Structure (SMILES),"activity change, negative = inhibition",Potency
CCN(CC)CCNC(=O)c1ccc(NS(C)(=O)=O)cc1,0.924% (inactive),
Cc1nn(-c2ccccc2)c(C)c1/C=N/N1CCN(Cc2ccccc2)CC1,-4.74% (inactive),
O=C1NC(=O)/C(=C/c2ccc3c(c2)OC(F)(F)O3)S1,67% (inactive),
O=[N+]([O-])c1ccc(-c2nc(-c3ccc(F)cc3)c(-c3ccncc3)[nH]2)cc1,1.59% (inactive),
COC(=O)C1=CO[C@@H](O)[C@@H]2C(CO)=CC[C@H]12,-28.7% (inactive),
N[C@@H](Cn1ccc(=O)c(O)c1)C(=O)O,-6.38% (inactive),
O=C1NC(c2cccc([N+](=O)[O-])c2)=CCN1c1ccccc1O,5.34% (inactive),
Brc1ccc([C@H]2CN3CCSC3=N2)cc1,-13.9% (inactive),
Clc1ccc2c(c1)N=C(N1CCNCC1)c1ccccc1N2,,12.6 µM (active)
C[N+](C)(C)CCO,0.414% (inactive),
COc1ccccc1N1CCN(CCN2C(=O)CC3(CCCC3)CC2=O)CC1,-8.71% (inactive),
Cn1cnc2c(NCc3ccccc3)nc(NCCO)nc21,10.7% (inactive),
NC(N)=NCCCCN=C(N)N,-14.3% (inactive),

# Target: DNA dC->dU-editing enzyme APOBEC-3G (Homo sapiens) (UniProt Q9HC16)
# Experiment: qHTS for inhibitors of Vif-A3G interactions: Validation (AID 588379); further: 0% is about no effect
# Conditions: Vif-A3G protein interaction assay; series mostly up to 46.1 µM; activity change, negative = inhibition: at the top concentration
# Summary of the method: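 Yellow fluorescence (Ex 488, Em 500-530) of Vif-coexpressing HeLa A3G-eYFP cells, scanned by Acumen cytometer, reports blocked A3G degradation. Cells plated at 700/well overnight at 37 deg C before compound addition, then a further overnight compound incubation at 37 deg C.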
# Chain of DNA dC->dU-editing enzyme APOBEC-3G (Homo sapiens) (Q9HC16 whole entry, looked up): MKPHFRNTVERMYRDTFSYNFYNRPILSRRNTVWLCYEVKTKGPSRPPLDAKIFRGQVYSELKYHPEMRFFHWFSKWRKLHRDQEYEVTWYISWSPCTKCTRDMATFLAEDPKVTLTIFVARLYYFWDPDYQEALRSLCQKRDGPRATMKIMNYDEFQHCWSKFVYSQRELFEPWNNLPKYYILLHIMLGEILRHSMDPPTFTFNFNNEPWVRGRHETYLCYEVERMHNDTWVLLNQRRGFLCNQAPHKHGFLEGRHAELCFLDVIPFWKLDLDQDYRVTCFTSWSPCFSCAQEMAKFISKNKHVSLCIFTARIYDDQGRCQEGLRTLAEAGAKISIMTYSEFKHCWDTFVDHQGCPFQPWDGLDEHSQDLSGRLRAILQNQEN
row,Structure (SMILES),"activity change, negative = inhibition"
1,CC(C)N(CCC(=O)c1ccc2ccccc2c1)Cc1ccccc1,-4.26% (inactive)
2,O=C1NC(c2cccc([N+](=O)[O-])c2)=CCN1c1ccccc1O,1.42% (inactive)
3,Clc1ccc2c(c1)N=C(N1CCNCC1)c1ccccc1N2,-0.375% (inactive)
4,COc1ccccc1N1CCN(CCN2C(=O)CC3(CCCC3)CC2=O)CC1,2.29% (inactive)
5,Cn1cnc2c(NCc3ccccc3)nc(NCCO)nc21,-5.61% (inactive)
6,NC(N)=NCCCCN=C(N)N,-3.57% (inactive)
